Data on 5 compounds can be found in PubChem BioAssay.

A word on the inhibition: it is the change of the read-out against control, counted positive when it falls.

A short description of assay [1]: yeast TOR pathway RPL19A-GFP modulators, primary screen, cell-based, S. cerevisiae, multiplex flow cytometry (AID 1862; in the data active = percent of DMSO control GFP below about 86%;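 note: lower values mimic rapamycin by blocking the RPL19A rise seen in DMSO cells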). The settings on record: S. cerevisiae RPL19A-GFP strain, flow cytometry fluorescence, 3 h; at 10 µM; stronger effect = lower value. In general terms: A flow cytometer gives signals particle by particle.
Assay [2] in a line: modulators of MEP2-GFP levels in yeast, primary screen, S. cerevisiae, multiplex flow cytometry (AID 1867;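 active = GFP response, as percent of the DMSO control, above the screen-wide mean plus 3 SD, about 139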;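 note: median GFP channel fluorescence of barcode-gated MEP2-GFP cells measured by flow cytometry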). As to conditions: S. cerevisiae MEP2-GFP strain, 3 h, at 10 µM, stronger effect = higher value, 100% means same as DMSO wells.
A short description of assay [3]: modulators of CIT2-GFP expression in yeast, primary screen, S. cerevisiae, GFP fusion, multiplex flow cytometry (AID 1870;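 active = percent response above a set limit, the screen-wide mean plus 3 SD, cut at about 130% in these data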;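 note: barcoded CIT2-GFP strain pooled with four other GFP strains with rapamycin as positive control; median GFP fluorescence per well over plate mean of DMSO wells so 100% = DMSO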). The settings on record: 3 h, at 10 µM, stronger effect = higher value.
Assay [4] can be described thus: modulators of LAP4-GFP expression in yeast, primary screen, S. cerevisiae, multiplex flow cytometry (AID 1873). As to conditions: 3 h, at 10 µM, stronger effect = higher value.
A short description of assay [5]: modulators of AGP1-GFP expression in yeast TOR pathway, primary screen, cell-based, multiplex flow cytometry, S. cerevisiae (AID 1887;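 active = GFP signal above the screen-wide mean plus 3 SD, that is over about 124.5% of the solvent control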;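 note: AGP1-GFP fusion strain of S. cerevisiae within a five-strain barcoded multiplex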). As to conditions: 3 h, at 10 µM, stronger effect = higher value.
The nature of assay [6]: inhibitors of CD8+ T cell-vesicle binding, pilot screen, LFA-1/ICAM-1 modulator project, MLPCN validation set, flow cytometry (AID 2523;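 active = response below a set limit, under 55% cells CD8-positive and vesicle-bound, and CD8 cells' 90th-percentile brightness under 279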;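 for vesicle binding response: mean PE anti-B7-1 fluorescence of CD8+ cells relative to row control; 100% = QL9-loaded vesicles with DMSO vehicle in the same plate row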). As to conditions: 2C mouse CD8+ T cells, at 7 µM, stronger effect = lower value; double positive events: measured here: CD8+/vesicle+ event percentage.
Assay [7] deals with Integrin beta-1 (Homo sapiens) + Integrin alpha-4 (Homo sapiens) (UniProt P13612+P05556). In words: inhibition of HUTS-21 binding to VLA-4, pilot screen, VLA-4 allosteric modulator project, U937 cells, HUTS-21 mAb, flow cytometry, validation set (AID 2674;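 active = inhibition above 50%, about 3 SD of the validation set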;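 note: antibody binding induced by the VLA-4 ligand LDV present at three times its Kd; 0% = LDV ligand with antibody and no compound and 100% = antibody without LDV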). As to conditions: HUTS-21 LIBS mAb binding, at 6.7 µM, stronger effect = higher value, binding induced by LDV ligand.
Sequence of Integrin beta-1 (Homo sapiens) + Integrin alpha-4 (Homo sapiens) (P05556 whole entry, looked up): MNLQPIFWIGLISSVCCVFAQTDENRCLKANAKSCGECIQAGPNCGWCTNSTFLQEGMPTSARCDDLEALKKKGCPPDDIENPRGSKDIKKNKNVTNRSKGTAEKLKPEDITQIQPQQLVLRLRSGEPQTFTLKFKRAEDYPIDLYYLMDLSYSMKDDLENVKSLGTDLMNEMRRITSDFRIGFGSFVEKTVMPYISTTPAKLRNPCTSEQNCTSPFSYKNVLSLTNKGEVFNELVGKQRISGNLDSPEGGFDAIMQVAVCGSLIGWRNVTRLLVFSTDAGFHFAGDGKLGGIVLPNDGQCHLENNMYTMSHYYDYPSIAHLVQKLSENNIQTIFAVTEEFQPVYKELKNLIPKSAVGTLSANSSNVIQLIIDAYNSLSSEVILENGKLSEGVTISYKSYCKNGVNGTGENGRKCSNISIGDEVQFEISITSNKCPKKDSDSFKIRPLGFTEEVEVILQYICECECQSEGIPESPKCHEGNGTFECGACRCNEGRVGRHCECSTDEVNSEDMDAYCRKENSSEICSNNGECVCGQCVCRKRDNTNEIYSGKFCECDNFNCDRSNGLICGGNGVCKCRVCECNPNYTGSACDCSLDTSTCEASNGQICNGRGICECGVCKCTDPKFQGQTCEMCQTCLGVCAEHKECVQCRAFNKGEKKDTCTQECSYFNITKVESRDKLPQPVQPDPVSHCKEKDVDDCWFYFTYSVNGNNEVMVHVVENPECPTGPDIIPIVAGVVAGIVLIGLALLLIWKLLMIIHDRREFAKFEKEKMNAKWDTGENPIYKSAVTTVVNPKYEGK
Sequence of Integrin beta-1 (Homo sapiens) + Integrin alpha-4 (Homo sapiens) (P13612 whole entry, looked up): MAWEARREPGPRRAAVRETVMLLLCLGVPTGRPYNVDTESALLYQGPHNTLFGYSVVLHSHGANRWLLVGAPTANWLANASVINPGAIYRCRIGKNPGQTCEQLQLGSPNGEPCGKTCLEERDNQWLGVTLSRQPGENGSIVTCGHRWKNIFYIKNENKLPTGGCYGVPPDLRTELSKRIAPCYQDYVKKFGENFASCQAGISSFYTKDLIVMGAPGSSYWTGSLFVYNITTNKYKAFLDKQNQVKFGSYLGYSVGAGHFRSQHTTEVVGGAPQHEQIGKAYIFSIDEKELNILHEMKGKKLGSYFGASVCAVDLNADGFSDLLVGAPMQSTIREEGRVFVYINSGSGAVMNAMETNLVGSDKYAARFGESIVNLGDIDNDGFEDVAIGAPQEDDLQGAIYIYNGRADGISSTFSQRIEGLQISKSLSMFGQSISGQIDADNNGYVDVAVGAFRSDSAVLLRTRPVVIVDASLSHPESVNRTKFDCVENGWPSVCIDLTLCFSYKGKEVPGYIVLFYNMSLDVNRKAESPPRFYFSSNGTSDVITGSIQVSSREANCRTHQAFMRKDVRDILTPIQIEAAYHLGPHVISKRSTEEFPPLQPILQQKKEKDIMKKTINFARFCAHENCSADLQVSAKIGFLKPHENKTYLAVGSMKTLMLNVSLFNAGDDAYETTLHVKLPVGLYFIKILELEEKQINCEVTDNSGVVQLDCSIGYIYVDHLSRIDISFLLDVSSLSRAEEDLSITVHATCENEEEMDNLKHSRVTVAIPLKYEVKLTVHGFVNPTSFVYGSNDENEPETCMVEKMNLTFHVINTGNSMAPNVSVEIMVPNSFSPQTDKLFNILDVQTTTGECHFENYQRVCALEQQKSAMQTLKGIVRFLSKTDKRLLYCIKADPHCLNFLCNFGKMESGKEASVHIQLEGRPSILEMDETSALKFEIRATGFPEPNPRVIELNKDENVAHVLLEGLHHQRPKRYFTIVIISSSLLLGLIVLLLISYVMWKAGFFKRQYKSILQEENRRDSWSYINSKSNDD
Assay [8] is described as follows: superoxide lowering in aged yeast cells, pilot screen, validation compound set (AID 2706;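 active = superoxide response below 65% of plate, a cut near 3 SD across the whole screen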;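 note: yeast exposed to compound for one week at 30 degrees C before staining; 100% = mean of all compound wells on the same plate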). As to conditions: S. cerevisiae aging, superoxide DHE fluorescence; at 10 µM; stronger effect = lower value.
Assay [9] deals with Beta-adrenergic receptor kinase 1 (Homo sapiens) (UniProt P25098). In words: GRK2 binders displacing RNA aptamer, biochemical, validation, human GRK2, bead flow cytometry (AID 488806;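 active = aptamer binding inhibition above 30%, about 3 SD of noise from non-fluorescent compounds; inactive = inhibition at or below 30%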). The settings on record: bead-bound GRK2, FAM-aptamer displacement, at 10 µM, stronger effect = higher value.
Sequence of Beta-adrenergic receptor kinase 1 (Homo sapiens) (P25098 whole entry, looked up): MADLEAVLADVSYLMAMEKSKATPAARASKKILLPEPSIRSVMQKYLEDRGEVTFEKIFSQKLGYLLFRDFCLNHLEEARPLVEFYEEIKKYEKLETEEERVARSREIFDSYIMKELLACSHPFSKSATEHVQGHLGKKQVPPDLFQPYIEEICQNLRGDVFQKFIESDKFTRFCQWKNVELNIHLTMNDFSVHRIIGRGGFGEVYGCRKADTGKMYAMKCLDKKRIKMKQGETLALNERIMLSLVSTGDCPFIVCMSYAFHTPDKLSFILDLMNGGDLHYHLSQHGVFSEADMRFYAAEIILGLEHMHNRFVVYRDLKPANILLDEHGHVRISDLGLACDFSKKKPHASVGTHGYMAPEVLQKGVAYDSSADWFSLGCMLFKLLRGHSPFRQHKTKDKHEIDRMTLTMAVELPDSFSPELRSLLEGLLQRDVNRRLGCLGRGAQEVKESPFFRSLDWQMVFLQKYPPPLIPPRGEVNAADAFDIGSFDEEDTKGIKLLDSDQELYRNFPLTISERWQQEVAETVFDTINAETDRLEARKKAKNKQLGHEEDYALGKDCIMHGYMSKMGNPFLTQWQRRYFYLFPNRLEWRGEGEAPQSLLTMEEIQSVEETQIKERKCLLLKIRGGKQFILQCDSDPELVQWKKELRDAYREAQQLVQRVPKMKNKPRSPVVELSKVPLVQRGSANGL
Assay [10] has as its target Beta-2 adrenergic receptor (Homo sapiens) (UniProt P07550). In words: beta2AR agonists driving receptor internalization, pilot screen, cell-based, FAP fluorogen, flow cytometry, validation set (AID 504459;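 active = percent response above 42, roughly 3 SD of non-fluorescent test compounds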;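 note: agonist-driven loss of surface beta2AR via internalization measured by FAP dye flow cytometry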). The settings on record: Am2.2-beta2AR cells, FAP surface receptor flow cytometry; at 10 µM; stronger effect = higher value.
Assay [11] concerns the target AP-2 complex subunit beta (Homo sapiens) (UniProt P63010). In words: inhibitors of arrestin peptide binding to AP2, pilot screen, biochemical, validation set, GST-AP2 beads, flow cytometry (AID 504541;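 active = inhibition above 54%, about 3 SD of non-fluorescent compounds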;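 note: AP2 carries R879A mutation and is captured from E. coli lysate; bead-bound FITC arrestin peptide fluorescence measuring arrestin peptide binding to AP2; 0% = DMSO wells and 100% = excess unlabeled arrestin peptide control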). As to conditions: FITC arrestin peptide, at 10 µM, stronger effect = higher value, AP2 beta2 appendage fragment, R879A mutant.
Assay [12] can be described thus: yeast V-ATPase proton transport modulators, S. cerevisiae, pHLuorin, HTS validation (AID 504600; in the data active = response above about 15%;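 note: plate controls were DMSO for no effect and reference compound for full effect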). The settings on record: S. cerevisiae pHLuorin cytosolic pH, at 10 µM, stronger effect = higher value.
The subject of assay [13] is anti-desmoglein-3 scFv antibody binding to human DSG3. In words: inhibitors of anti-DSG3 scFv binding to DSG3, pilot screen, biochemical, validation compound set, bead-based, flow cytometry (AID 588368;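 active = binding below the plate cutoff, the plate median minus 3 SD, with a reading above zero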;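 note: signal is the median channel fluorescence of bead-bound GFP antibody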). The settings on record: Protein G beads, DSG3-Fc, scFv-GFP binding, at 10 µM, stronger effect = lower value.
Assay [14] is described as follows: inhibitors of fungal efflux pumps CDR1, CDR2, MDR1, pilot screen, validation compound set, multiplex, phenotypic (AID 588506;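 active = efflux inhibition above 0.42, the validation set average plus 4 SD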;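 note: Nile Red retained in cells so higher fluorescence means more efflux inhibition; 0 = negative control wells and 1 = enniatin B 25 µM full block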). The settings on record: S. cerevisiae pump-expressing triplex, Nile Red efflux flow cytometry; at 10 µM; stronger effect = higher value; the pumps come from Candida albicans.
Assay [15] addresses ATP-binding cassette sub-family B member 6 (Homo sapiens) (UniProt Q9NP58). Put plainly: ABCB6 transporter inhibitors, pilot screen, K562-ABCB6 cells, flow cytometry, validation set (AID 588550;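 active = inhibition above the screen-wide mean plus 3 SD, about 51%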;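 note: 0% = DMSO wells and 100% = benzethonium chloride 70 µM positive control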). The settings on record: K562-ABCB6 porphyrin accumulation, 1 h, at 10 µM, stronger effect = higher value.
Assay [16] is described as follows: promoters of myeloid differentiation in arrested cells, primary screen, cell-based, GFP/MAC1 double positive, flow cytometry, validation set (AID 588685;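 active = differentiation response of at least 50%, scaled between solvent and reference control, from cells with both markers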;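 note: compound exposure lasts four days before antibody staining and flow analysis; 0% = DMSO wells and 100% = 5 µM fulvestrant positive control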). As to conditions: ER-HoxA9 marrow cells, stronger effect = higher value, normalized: vehicle 0, fulvestrant 100.

Results filed as inconclusive are left out. Calls of active or inactive are those of the source.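 Rule for the calls, unless noted: active = GFP signal, as percent of the solvent control, above the screen mean plus 3 SD, about 149; inconclusive = no reading because the compound's own fluorescence upset strain identification; inactive = the rest.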

Sequence of ATP-binding cassette sub-family B member 6 (Homo sapiens) (Q9NP58 whole entry, looked up): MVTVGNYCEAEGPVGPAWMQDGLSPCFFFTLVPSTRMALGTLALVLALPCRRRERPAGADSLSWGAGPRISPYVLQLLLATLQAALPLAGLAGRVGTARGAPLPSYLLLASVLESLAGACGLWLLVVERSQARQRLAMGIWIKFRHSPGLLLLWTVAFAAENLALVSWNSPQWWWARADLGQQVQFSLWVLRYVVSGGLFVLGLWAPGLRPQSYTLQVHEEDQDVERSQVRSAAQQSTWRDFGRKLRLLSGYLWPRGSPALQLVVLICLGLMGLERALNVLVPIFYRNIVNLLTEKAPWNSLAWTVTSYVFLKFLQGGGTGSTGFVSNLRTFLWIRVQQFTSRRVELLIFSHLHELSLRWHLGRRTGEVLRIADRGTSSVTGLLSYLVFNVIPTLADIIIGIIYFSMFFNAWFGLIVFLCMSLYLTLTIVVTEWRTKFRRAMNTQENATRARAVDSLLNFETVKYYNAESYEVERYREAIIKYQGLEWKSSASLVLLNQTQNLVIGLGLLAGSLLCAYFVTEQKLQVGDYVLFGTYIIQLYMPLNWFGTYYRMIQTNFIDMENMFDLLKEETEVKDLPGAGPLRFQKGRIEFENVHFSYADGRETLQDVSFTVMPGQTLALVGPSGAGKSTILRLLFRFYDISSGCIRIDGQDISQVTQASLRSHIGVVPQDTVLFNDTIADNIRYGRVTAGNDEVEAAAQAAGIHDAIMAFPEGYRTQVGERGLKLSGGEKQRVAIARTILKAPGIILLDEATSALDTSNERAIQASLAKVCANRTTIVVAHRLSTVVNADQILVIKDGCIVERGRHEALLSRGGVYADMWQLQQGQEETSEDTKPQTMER
Sequence of Beta-2 adrenergic receptor (Homo sapiens) (P07550 whole entry, looked up): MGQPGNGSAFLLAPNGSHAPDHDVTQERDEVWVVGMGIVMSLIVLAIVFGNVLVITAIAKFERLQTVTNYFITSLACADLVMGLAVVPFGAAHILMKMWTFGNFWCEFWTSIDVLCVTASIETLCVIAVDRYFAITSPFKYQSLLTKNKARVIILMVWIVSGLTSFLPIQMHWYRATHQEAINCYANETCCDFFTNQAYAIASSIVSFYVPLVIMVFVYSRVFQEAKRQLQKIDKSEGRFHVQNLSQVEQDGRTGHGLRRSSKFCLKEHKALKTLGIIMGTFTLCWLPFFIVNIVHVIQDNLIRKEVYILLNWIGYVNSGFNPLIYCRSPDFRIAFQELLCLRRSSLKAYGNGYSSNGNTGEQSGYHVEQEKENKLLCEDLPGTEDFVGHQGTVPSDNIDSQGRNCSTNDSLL
Sequence of AP-2 complex subunit beta (Homo sapiens) (P63010 whole entry, looked up, the tested form may be a part, one chain of several): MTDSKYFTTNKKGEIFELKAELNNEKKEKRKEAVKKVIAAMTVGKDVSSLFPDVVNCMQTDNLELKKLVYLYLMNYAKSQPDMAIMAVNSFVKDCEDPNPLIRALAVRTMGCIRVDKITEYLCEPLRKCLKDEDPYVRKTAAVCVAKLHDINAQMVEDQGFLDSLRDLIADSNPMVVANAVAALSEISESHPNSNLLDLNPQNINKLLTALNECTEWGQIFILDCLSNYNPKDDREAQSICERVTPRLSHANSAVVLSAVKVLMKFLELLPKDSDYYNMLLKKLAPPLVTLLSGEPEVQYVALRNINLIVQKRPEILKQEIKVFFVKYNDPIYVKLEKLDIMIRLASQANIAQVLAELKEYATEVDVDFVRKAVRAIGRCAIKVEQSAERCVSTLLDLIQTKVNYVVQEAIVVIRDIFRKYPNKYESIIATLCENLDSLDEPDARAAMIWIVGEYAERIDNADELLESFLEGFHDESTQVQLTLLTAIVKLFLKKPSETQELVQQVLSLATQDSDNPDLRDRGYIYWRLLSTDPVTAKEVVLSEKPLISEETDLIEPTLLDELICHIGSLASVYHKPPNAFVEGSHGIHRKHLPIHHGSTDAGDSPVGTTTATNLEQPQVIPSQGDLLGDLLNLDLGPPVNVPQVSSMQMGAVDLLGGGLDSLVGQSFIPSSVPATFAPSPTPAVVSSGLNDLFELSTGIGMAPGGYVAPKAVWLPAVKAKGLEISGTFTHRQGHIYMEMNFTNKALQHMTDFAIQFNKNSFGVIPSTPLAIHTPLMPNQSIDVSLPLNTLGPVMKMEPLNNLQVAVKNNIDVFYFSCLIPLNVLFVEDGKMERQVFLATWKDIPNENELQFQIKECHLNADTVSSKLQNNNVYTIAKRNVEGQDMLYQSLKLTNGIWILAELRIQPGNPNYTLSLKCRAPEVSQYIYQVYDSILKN

Consider `Cc1cccc(N2CCN(C(=S)c3ccccc3)CC2)c1`, for which the percent of DMSO control GFP in assay [1] is 100% (inactive). Moreover, the figures for the GFP response vs DMSO in [2] and in assay [4] were 108% (inactive) and 88.7% (inactive), respectively. The percent response of DMSO control in assay [3] is 100% (inactive). Further, in assay [5], the GFP response, % of DMSO was 90.8% (inactive). This compound also came in with a double positive events in [6] of 63.1%. Also, the vesicle binding response in [6] is 5220% (inactive). Further, the figures for the inhibition in [7], in assay [11] and in [15] were -4.6% (inactive), -6.82% (inactive) and 2% (inactive), respectively. For the same compound, the superoxide response (% of plate) in [8] is 101% (inactive). In addition, the aptamer binding inhibition in assay [9] was 0% (inactive). Moreover, the response in [10] was -1.25% (inactive); in assay [12] it was 1.76% (inactive). Further, the binding (% of control) in [13] was 95.3% (inactive). Besides, the efflux inhibition (fraction of control) in assay [14] is -0.14 (inactive). For the same compound, the differentiation response in assay [16] is -8.55% (inactive).

For `CC(NC(=O)c1cccnc1)C(=O)O` (stereo not given), in [1], the percent of DMSO control GFP is 105% (inactive). In addition, the GFP response vs DMSO in [2] was 98.5% (inactive); in [4], 78.6% (inactive). In addition, the percent response of DMSO control in assay [3] was 114% (inactive). Further, in assay [5], the GFP response, % of DMSO was 90.5% (inactive). The compound further registered a double positive events in assay [6] of 53.1%. Besides, the vesicle binding response in assay [6] was 54.6% (active). For the same compound, the inhibition in [7] was -5.89% (inactive); in assay [11], 0.46% (inactive); in assay [15] it was 8% (inactive). Further, the superoxide response (% of plate) in assay [8] was 94.6% (inactive). Besides, the aptamer binding inhibition in assay [9] is 4% (inactive). Further, the response in assay [10] was -9.77% (inactive); in assay [12], -5.71% (inactive). In assay [13], the binding (% of control) was 99.1% (inactive). For the same compound, the efflux inhibition (fraction of control) in assay [14] was -0.1 (inactive). Also, the differentiation response in assay [16] is -7.2% (inactive).

`Cn1cc(C2N3CC4(C)CN2CC(C)(C3)C4=O)c2ccccc21` (stereo not given): in [1], the percent of DMSO control GFP is 102% (inactive). The GFP response vs DMSO in [2] was 107% (inactive); in assay [4], 94% (inactive). Also, the percent response of DMSO control in assay [3] is 98.9% (inactive). Further, in [5], the GFP response, % of DMSO is 104% (inactive). Moreover, the double positive events in assay [6] turned out to be 50.6%. For the same compound, the vesicle binding response in assay [6] is 485% (inactive). Besides, the inhibition is 0.58% (inactive) in assay [7], -3.74% (inactive) in [11] and -4% (inactive) in [15]. Besides, the superoxide response (% of plate) in assay [8] was 101% (inactive). Besides, the aptamer binding inhibition in assay [9] was 2% (inactive). Further, the values for the response in [10] and in [12] were -3.83% (inactive) and -6.53% (inactive), respectively. In addition, the binding (% of control) in assay [13] was 95.1% (inactive). Moreover, the efflux inhibition (fraction of control) in assay [14] is -0.01 (inactive). Moreover, the differentiation response in assay [16] was -7.57% (inactive).

As for `O=C(NC(=S)Nc1nc(-c2ccccc2)cs1)c1ccco1`, the percent of DMSO control GFP in assay [1] was 90.9% (inactive). In addition, the GFP response vs DMSO was 132% (inactive) in [2] and 85.3% (inactive) in [4]. For the same compound, the percent response of DMSO control in assay [3] is 102% (inactive). Besides, the GFP response, % of DMSO in assay [5] was 87.3% (inactive). The compound also displayed a double positive events in [6] of 55.7%. In assay [6], the vesicle binding response was 164% (inactive). The inhibition in [7] is 1.61% (inactive); in assay [11], 16.9% (inactive); in assay [15], 7% (inactive). In addition, the superoxide response (% of plate) in [8] is 110% (inactive). The aptamer binding inhibition in assay [9] is 3% (inactive). Moreover, the response in assay [10] was -23.9% (inactive); in assay [12], -1.38% (inactive). The binding (% of control) in [13] was 102% (inactive). The efflux inhibition (fraction of control) in assay [14] was 0.12 (inactive). For the same compound, in assay [16], the differentiation response was 5.73% (inactive).

Take `CCc1cc(C(N)=S)ccn1`: the percent of DMSO control GFP in assay [1] was 99.5% (inactive). For the same compound, the GFP response vs DMSO in assay [2] was 104% (inactive); in [4], 99.1% (inactive). In assay [3], the percent response of DMSO control was 104% (inactive). The GFP response, % of DMSO in assay [5] was 107% (inactive). In assay [6], this compound showed a double positive events of 63.7%. In assay [6], the vesicle binding response is 166% (inactive). The inhibition is 9.63% (inactive) in [7], 4.47% (inactive) in assay [11] and 1% (inactive) in [15]. Further, the superoxide response (% of plate) in assay [8] was 97.7% (inactive). Further, the aptamer binding inhibition in assay [9] is 4% (inactive). Also, the response was -4.68% (inactive) in [10] and -4.94% (inactive) in assay [12]. The binding (% of control) in [13] is 101% (inactive). For the same compound, in [14], the efflux inhibition (fraction of control) was 0.12 (inactive). Further, the differentiation response in assay [16] was -8.96% (inactive).
